Measured values taken from a collection of fitness landscapes (doi:10.1016/j.celrep.2020.107928).
In all, about 81,000 sequences were measured (“one-hybrid fitness for binding NBS DNA”: median about -0.1, highest 2% from about 0.36 on). This excerpt belongs to a sample that is enriched for the highest values.

B1: Caulobacter ParB omega fusion; a variant is named by its letters at X, in order, B8GW30 (parent)
chain: MESVVVGEPGMSEGRRGLGRGLSALLGEVDAAPAQAPGEQLGGSREAPIEILQRNPDQPRRTFREEDLEDLSNSIREKGVLQPILVRPSPDTAGEYQIVAGERAWRAAQRAGLKTVPIMVRELDDLAVLEIGIIENVQRADLNVLEEALSYKVLMEKFERTQENIAQTIGKSXSHVANXMRLLXLPDEVQSYLVSGELTAXHARAIAAAADPVALAKQIIEGGLSVRETEALARKAPNLSAGKSKGGRPPRVKDTDTQALESDLSSVLGLDVSIDHRGSTGTLTITYATLEQLDDLCNRLTRGI

Variants of: B1
Test: one-hybrid fitness for binding NBS DNA (the Noc-binding site; scaled: cognate 1, non-cognate 0); higher = stronger binding
Details: with NBS DNA site
Summary of the method: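 Fitness is the rescaled log change in variant-to-wild-type read ratio, measured by Illumina sequencing of plasmids before and after bacterial one-hybrid selection. The scale puts cognate at 1 and non-cognate at 0. Selection of Caulobacter ParB libraries, four specificity codons randomised, took place in E. coli USO with a HIS3 reporter, site 19 bp from the promoter, over 48 hours at 37°C on M9-minus-histidine with 0.1 mM IPTG and 5 mM 3-AT.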

| Variant | one-hybrid fitness for binding NBS DNA |
| --- | --- |
| QRNG | 0.381 |
| QMRG | 0.391 |
| QRDG | ≤ 0.2 |
| QRRG | 0.483 |
| QRIG | ≤ 0.2 |
| QCNG | ≤ 0.2 |
| QTYG | ≤ 0.2 |
| QMDG | ≤ 0.2 |
| QRYG | 0.312 |
| QTRG | 0.496 |
| QTDG | ≤ 0.2 |
| QMYG | ≤ 0.2 |
| AHGY | ≤ 0.2 |
| VSQE | ≤ 0.2 |
| EAKN | ≤ 0.2 |
| LLTW | ≤ 0.2 |
| AKGR | ≤ 0.2 |
| QLFF | ≤ 0.2 |
| YHKT | ≤ 0.2 |
| GRAV | ≤ 0.2 |
| LTWN | ≤ 0.2 |
| RPFS | ≤ 0.2 |
| RRFD | ≤ 0.2 |
| RRAN | 0.282 |
| RRAD | ≤ 0.2 |

| Variant | one-hybrid fitness for binding NBS DNA |
| --- | --- |
| RRAH | 0.406 |
| RRFN | 0.23 |
| RSFS | 0.252 |
| RCFS | 0.411 |
| RRFS | 0.666 |
| RRFH | 0.389 |
| RRFP | ≤ 0.2 |
| RRFM | 0.266 |
| LARA | ≤ 0.2 |
| ELER | ≤ 0.2 |
| PWIR | ≤ 0.2 |
| MRID | ≤ 0.2 |
| CPAI | ≤ 0.2 |
| RRAS | 0.655 |
| RRAP | ≤ 0.2 |
| RRAK | 0.254 |
| RIQD | ≤ 0.2 |
| RIQH | ≤ 0.2 |
| RILR | 0.27 |
| RIHP | ≤ 0.2 |
| RIPR | ≤ 0.2 |
| RIHH | ≤ 0.2 |
| RIHR | 0.477 |
| RIQR | 0.38 |
| RISD | ≤ 0.2 |

| Variant | one-hybrid fitness for binding NBS DNA |
| --- | --- |
| RISR | 0.386 |
| RIYR | 0.377 |
| RISN | ≤ 0.2 |
| PALM | ≤ 0.2 |
| HPME | ≤ 0.2 |
| PIEV | ≤ 0.2 |
| KSHW | ≤ 0.2 |
| VSAN | ≤ 0.2 |
| EYDR | ≤ 0.2 |
| AMER | ≤ 0.2 |
| ITVP | ≤ 0.2 |
| GPTF | ≤ 0.2 |
| TCYM | ≤ 0.2 |
| RGSS | ≤ 0.2 |
| WTNW | ≤ 0.2 |
| HPYT | ≤ 0.2 |
| GAIA | ≤ 0.2 |
| RIWM | ≤ 0.2 |
| RIWR | 0.367 |
| RIRR | 0.638 |
| RIWN | ≤ 0.2 |
| RIRH | 0.333 |
| RIGR | 0.441 |
| RIGD | ≤ 0.2 |
| RIGH | ≤ 0.2 |

| Variant | one-hybrid fitness for binding NBS DNA |
| --- | --- |
| RIIR | ≤ 0.2 |
| ISCL | ≤ 0.2 |
| YPMG | ≤ 0.2 |
| GWYC | ≤ 0.2 |
| RPAE | ≤ 0.2 |
| HFNL | ≤ 0.2 |
| RVAR | 0.396 |
| RVFR | 0.34 |
| RVWR | 0.248 |
| RVQH | ≤ 0.2 |
| RVYR | 0.359 |
| RVAH | ≤ 0.2 |
| RVQR | 0.415 |
| RVRR | 0.626 |
| RVQS | 0.357 |
| TANR | ≤ 0.2 |
| ERVW | ≤ 0.2 |
| TLWC | ≤ 0.2 |
| KAYA | ≤ 0.2 |
| QKKE | 0.283 |
| QKVQ | 0.268 |
| QKKN | 0.42 |
| QKHQ | ≤ 0.2 |
| QKVH | ≤ 0.2 |
| QKKH | 0.619 |
